The supplement of paper PMC4166925
± gives the standard deviation of the averaged measurements. Whole data set: some 33,000 sequences, median “E-score (dimensionless, -0.5 to 0.5)” near -0.049, cut for the highest 2% near 0.37. The sample as a whole holds a higher share of the highest values than the screen did.

The sequences below were run on T1, PmTbr T-box DNA-binding domain (GST fusion) (assay: PBM E-score of 8-mer (E-score (dimensionless, -0.5 to 0.5)); Tbr is Tbrain of the sea star Patiria miniata (Pm) or the sea urchin Strongylocentrotus purpuratus (Sp); higher = stronger binding preference). Settings: the construct has about 5 more residues each side.
T1 sequence: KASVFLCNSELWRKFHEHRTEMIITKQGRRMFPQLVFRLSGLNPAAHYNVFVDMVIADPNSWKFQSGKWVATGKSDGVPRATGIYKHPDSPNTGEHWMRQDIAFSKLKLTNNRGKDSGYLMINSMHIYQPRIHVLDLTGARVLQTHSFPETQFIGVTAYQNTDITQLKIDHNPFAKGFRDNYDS
Procedure, shortened: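 Universal Agilent oligonucleotide arrays, made double-stranded by primer extension, were incubated with 200 nM GST-fused Tbr T-box DNA-binding domain in PBS (pH 7.5). The protein was expressed in BL21 E. coli at 20 °C and purified by glutathione affinity chromatography. After scanning and quantification, the Universal PBM Analysis Suite assigned an enrichment E-score to each ungapped 8-mer, averaged over duplicate arrays.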

Row | Sequence | PBM E-score of 8-mer
1 | CACCCATC | 0.201 ± 0.011
2 | GAAAATAA | -0.0661 ± 0.086
3 | CAAGCACC | 0.129 ± 0.016
4 | AAAGGCAC | -0.0325 ± 0.013
5 | ATCACCAT | 0.155 ± 0.014
6 | GGTGATAA | 0.413 ± 0.018
7 | AGGGTGAT | 0.197 ± 0.018
8 | CGTGGCTA | -0.139 ± 0.056
9 | TATGATAA | -0.0124 ± 0.036
10 | GACCTTTA | -0.207 ± 0.088
11 | CGGTGTAG | 0.134 ± 0.1
12 | ACGTGTGC | 0.174 ± 0.035
13 | GAGTGTCC | -0.0246 ± 0.07
14 | GACCTCGA | -0.0343 ± 0.13
15 | TATGTCAA | 0.0912 ± 0.063
16 | AAACAGGG | -0.081 ± 0.025
17 | CCAGAGGC | 0.0947 ± 0.07
18 | GTAGGTTA | -0.189 ± 0.025
19 | TACTTAGA | 0.0947 ± 0.0054
20 | CGTGTGCA | 0.0443 ± 0.011
21 | GTCATCAC | 0.2787 ± 0.00098
22 | GACCTTGA | -0.166 ± 0.025
23 | CTCTTCTA | -0.215 ± 0.1
24 | ATTTCGCG | 0.4125 ± 0.00097
25 | ACATATGA | 0.0313 ± 0.063
26 | CCCAAGGG | -0.052 ± 0.028

Row | Sequence | PBM E-score of 8-mer
27 | AGCGCGAT | 0.291 ± 0.0076
28 | GCCTTTCA | -0.0251 ± 0.074
29 | CTGTGTGC | -0.0563 ± 0.038
30 | TACGCACA | -0.0799 ± 0.0095
31 | CCGGTTGC | -0.0645 ± 0.0032
32 | CCACACCC | 0.395 ± 0.028
33 | AGTGCGTC | -0.147 ± 0.029
34 | AAGTGATA | 0.37 ± 0.025
35 | GCTGCGAC | 0.137 ± 0.0089
36 | GGCGCGAA | 0.4607 ± 0.0017
37 | GAATTCCC | 0.0309 ± 0.029
38 | CGAGGTGC | 0.457 ± 0.01
39 | CCGCGCGA | 0.226 ± 0.0095
40 | ACGGTGCT | 0.164 ± 0.072
41 | ATAAGGTA | 0.0248 ± 0.096
42 | CTGTTAGA | 0.118 ± 0.0087
43 | TACCTACA | -0.2971 ± 0.00036
44 | CTTCACCC | 0.0387 ± 0.019
45 | AGAGCATC | -0.226 ± 0.1
46 | CGCGTGAG | 0.282 ± 0.004
47 | GCACACTA | 0.102 ± 0.027
48 | AAGATGGA | -0.228 ± 0.058
49 | CCTGGCAC | 0.371 ± 0.019
50 | ACACTTGC | 0.407 ± 0.013
51 | CCCTAGGG | -0.16 ± 0.025
52 | AAGAATCG | -0.0615 ± 0.066

Row | Sequence | PBM E-score of 8-mer
53 | CTGTCAAA | 0.266 ± 0.04
54 | TGTGAGAA | 0.43 ± 0.0057
55 | CCCACTCC | -0.0608 ± 0.036
56 | ACATCACT | 0.0297 ± 0.063
57 | CTTTGCGA | 0.0629 ± 0.022
58 | ACGCAGTA | -0.0663 ± 0.018
59 | GTTAGGCA | -0.0852 ± 0.013
60 | GCACTAGC | 0.0942 ± 0.018
61 | GGCGACAA | 0.3812 ± 0.0024
62 | CCCCTCGG | -0.194 ± 0.016
63 | CGTTGACC | 0.0227 ± 0.075
64 | CATCGCGC | 0.262 ± 0.0094
65 | CACCACAG | 0.131 ± 0.004
66 | ACCCACAT | 0.203 ± 0.096
67 | AGGTGGCC | 0.0319 ± 0.077
68 | CGAAATTC | 0.0215 ± 0.011
69 | GTGTGTCA | 0.348 ± 0.02
70 | CATCACAC | 0.4576 ± 0.0032
71 | AGGTACCA | -0.0398 ± 0.018
72 | CAGTGTGG | 0.249 ± 0.013
73 | ATCAGAAG | -0.0178 ± 0.033
74 | AGGCGTGA | 0.4805 ± 0.00059
75 | ACGTGTTC | 0.2198 ± 0.001
76 | AATGAGGG | -0.21 ± 0.035
77 | CTAGTCCC | -0.132 ± 0.064
78 | CTGAGAAC | -0.052 ± 0.016

Row | Sequence | PBM E-score of 8-mer
79 | GGTGGCAC | 0.38829 ± 0.00023
80 | ATGTGAAA | 0.287 ± 0.019
81 | GGTGACCA | 0.0575 ± 0.069
82 | ACTGCGAT | 0.107 ± 0.048
83 | AAACCAAC | -0.0437 ± 0.062
84 | CTCATCAC | 0.249 ± 0.0053
85 | ATCAGGTG | 0.404 ± 0.0092
86 | CCACATTC | 0.104 ± 0.038
87 | GTGTGAAC | 0.4888 ± 0.0019
88 | GTAGTCTA | -0.207 ± 0.03
89 | CGTGAGAC | 0.258 ± 0.044
90 | AGAATCTA | 0.151 ± 0.0012
91 | GAAGGTGC | 0.439 ± 0.012
92 | ATAGTAAG | -0.216 ± 0.029
93 | AACCTGGC | 0.195 ± 0.038
94 | GATGGTCA | -0.26 ± 0.0048
95 | CGCCTGAG | 0.0681 ± 0.047
96 | TATAAGGA | -0.154 ± 0.073
97 | AGGACCAC | -0.253 ± 0.12
98 | TACACTCA | -0.0251 ± 0.036
99 | CAGAAGCG | 0.103 ± 0.04
100 | AAGTGAAA | 0.154 ± 0.056
101 | CTTTCACA | 0.444 ± 0.0053
102 | CGGGTGTC | 0.4001 ± 0.002
103 | GTGCGAGA | 0.43391 ± 0.00018
104 | TCGTGTCA | 0.305 ± 0.0037

Row | Sequence | PBM E-score of 8-mer
105 | GATGTCAC | 0.304 ± 0.0034
106 | GAATGGGA | -0.214 ± 0.011
107 | AGTGACAA | 0.4196 ± 0.0018
108 | CTGCTTGC | -0.132 ± 0.025
109 | AAGCAGTC | -0.167 ± 0.023
110 | AGGTGATG | 0.4179 ± 0.0014
111 | GATGACAC | 0.36 ± 0.02
112 | TCTGACAA | 0.112 ± 0.048
113 | GGGGGTGA | 0.2941 ± 0.0011
114 | CGTGACTC | 0.0879 ± 0.021
115 | ACTCACAG | 0.314 ± 0.043
116 | AACGTGTG | 0.3941 ± 0.0015
117 | AACAGGTA | 0.126 ± 0.015
118 | CTGCTAAA | 0.21 ± 0.071
119 | GACACCGA | 0.286 ± 0.024
120 | CCCAACAA | 0.0135 ± 0.11
121 | CCACCACA | 0.117 ± 0.02
122 | AGGTTATG | 0.0583 ± 0.03
123 | CCCCTTTC | -0.124 ± 0.061
124 | CAAGGTGC | 0.4331 ± 0.00078
125 | CTGACACC | 0.464 ± 0.0063
126 | CTTTTAGC | 0.22 ± 0.074
127 | CAGTGTGA | 0.3958 ± 0.0034
128 | AGTTGACG | 0.153 ± 0.053
129 | GTCCAATA | -0.21 ± 0.0092
130 | GGAACTCC | -0.22 ± 0.083

Row | Sequence | PBM E-score of 8-mer
131 | ACAGTGTC | 0.238 ± 0.0038
132 | AATTCACA | 0.2798 ± 0.0014
133 | ATTAGAAG | -0.226 ± 0.053
134 | GGCAACGA | 0.0835 ± 0.033
135 | GACCTCCC | -0.178 ± 0.0044
136 | AGGTGGGC | -0.0782 ± 0.065
137 | GGGCGCTA | 0.346 ± 0.018
138 | CTATCACA | 0.305 ± 0.009
139 | GTCTCACA | 0.392 ± 0.019
140 | CACCCAAG | 0.263 ± 0.023
141 | TGCGACAA | 0.296 ± 0.013
142 | AAGTGTCA | 0.4726 ± 0.0035
143 | ACGTGCCA | 0.367 ± 0.031
144 | TATTCGGA | -0.32 ± 0.033
145 | ACAACTGA | 0.172 ± 0.019
146 | ACACTTAC | 0.412 ± 0.0079
147 | CAGCAATC | -0.21244 ± 7.8e-05
148 | ACGGCTAC | -0.0169 ± 0.0055
149 | GGTTCGAC | 0.0606 ± 0.091
150 | GCGACACA | 0.302 ± 0.022
151 | GAGCCATC | -0.0135 ± 0.0062
152 | GGACTTGA | -0.145 ± 0.015
153 | ACGTGTCG | 0.385 ± 0.022
154 | ACCCCTCT | -0.0694 ± 0.019
155 | ATTATTCG | -0.0471 ± 0.044
156 | ATTTGGTC | -0.154 ± 0.024

Row | Sequence | PBM E-score of 8-mer
157 | TCCTGCCA | 0.183 ± 0.019
158 | TGCTAACA | 0.369 ± 0.041
159 | ATTTCGCC | -0.0762 ± 0.14
160 | CAATCGCC | -0.0698 ± 0.068
161 | ATCACGCA | 0.167 ± 0.0099
162 | CTTCCACA | 0.151 ± 0.069
163 | GGCTCGCA | 0.136 ± 0.053
164 | GTGCGACA | 0.412 ± 0.021
165 | TAACACCA | 0.451 ± 0.0075
166 | AACTTGTC | 0.34353 ± 0.00012
167 | GGAGTTCA | -0.0635 ± 0.036
168 | CAGTGGAG | -0.068 ± 0.012
169 | ACTCGCGA | 0.38 ± 0.0065
170 | CGGTGCTA | 0.321 ± 0.0088
171 | AGTTGACA | 0.407 ± 0.008
172 | GACCTACA | -0.125 ± 0.019
173 | CACACCGA | 0.193 ± 0.0051
174 | AGCACCGG | 0.0404 ± 0.045
175 | TCTTGGCA | 0.0497 ± 0.1
176 | GCTCTGAC | -0.205 ± 0.092
177 | ACAAGGTG | 0.429 ± 0.006
